Records with an inconclusive call do not appear. Where a call stands in place of a potency, no number is given. Active and inactive are the calls of the source. The call rests on the fitted dose curve; in most records, active means well fitted curve in the direction sought with a large enough effect; inconclusive means small, poorly fitted or top-dose-only effect, or another doubt; inactive means no such curve, though single readings can be large; an effect the other way counts as inactive or inconclusive.
Legend:
[1] = Cellular Toxicity (caspase-3) HUV-EC-C (AID 656)
How it was run: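 Luminescent Caspase-Glo 3/7 readout after 16 h, 37 °C compound exposure of HUV-EC-C endothelial cells, 1000 per well, complete medium. AC50 derived by Hill fitting, with DMSO as baseline and 100 uM tamoxifen as full activation.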

[2] = Cellular Toxicity (caspase-3) SHSY5Y (AID 657);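 further: cells exposed to compound for 16 hours at 37 °C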; further: potency means the concentration at half of the fitted maximal effect
Description: NIH Chemical Genomics Center [NCGC]
NIH Molecular Libraries Screening Centers Network [MLSCN]
National Institutes of Environmental Health Sciences [NIEHS]
National Toxicology Program [NTP]
We have developed a 1536-well cell-based assay for quantitative high throughput screening (qHTS) against a number of cell lines to determine in vitro caspase 3/7 activity of small molecules. This particular assay uses the SH-SY5Y cell line which is derived from human neuroblastoma.
NCGC Assay Protocol Summary:
The Caspase-Glo 3/7 assay (Promega) is a homogeneous method to measure caspase-3 and caspase-7 activities in cultured cells. The quantitation of caspase 3/7 activity is based on the cleavage of a peptide-aminoluciferin substrate. After caspase cleaves the substrate the free aminoluciferin is liberated and serves as the substrate of luciferase, which generates the light. The luminescent signal is proportional to the amount of caspase 3/7 activity present.
Using the Caspase-Glo 3/7 assay, the amount of caspase 3/7 activity was measured in the SH-SY5Y cell line with complete culture medium following compound treatment for 16 hours. The assay was performed in opaque white 1536-well plates. In the screen, staurosporine and doxorubicin were used as positive controls. Library compounds were measured for their ability to cause the activation of caspase 3/7 in the cell line, as reflected by an increase in luminescence signal, in a concentration-dependent manner. Data were normalized to the controls for basal activity (DMSO only) and 100% stimulation (10 uM staurosporine). AC50 values were determined from concentration-response data modeled with the standard Hill equation.
qHTS protocol for caspase 3/7 assay in SH-SY5Y cells
[Step] [Parameter] [Value] [Description]
1. Reagent; 5 uL; 1500 SH-SY5Y cells/well
2. Time; 5 hr; 37 °C incubation
4. Controls; 23 nL; doxorubicin 7 pM to 100 uM & staurosporine 1.4 pM to 20 uM
5. Time; 16 hr; 37 °C incubation
6. Reagent; 5 uL; Caspase-Glo 3/7 reagent
7. Time; 1 hr; Room Temperature
8. Detection; Luminescence; Viewlux plate reader
Keywords: caspase 3/7, apoptosis, SH-SY5Y cell line, luminescence, NTPHTS, NTPHTS_NCGC, NIEHS, EPA, DSSTox, MLSMR, MLSCN, NIH Roadmap, qHTS, NCGC

[3] = Cellular Toxicity (caspase-3) BJ (AID 658)
How it was run: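 qHTS, BJ fibroblasts, 1000 cells/well; 5 hr preincubation, 16 hr compound, 37 °C; Caspase-Glo 3/7 reagent, 1 hr RT; luminescence. DMSO = 0%, 10 uM staurosporine = 100%. Hill-equation AC50.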

[4] = Cellular Toxicity (caspase-3) MRC-5 (AID 659)
How it was run: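 MRC-5 fibroblasts, 1500/well; 16 h cpd, 37 °C; Caspase-Glo 3/7, 1 h RT; lumi read. Norm: DMSO = 0%, 10 uM staurosporine = 100%. Hill-fit AC50 from qHTS conc-response.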

[5] = Cellular Toxicity (caspase-3) Mesangial (AID 660); details: Potency: caspase-3 activation;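 further: combined caspase 3 and 7 activity read by Caspase-Glo luminescence; cells exposed to compound for 16 h before the caspase read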; further: potency means the concentration at half of the fitted maximal effect
How it was run: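 Seed cells derived from normal human renal glomeruli, incubate 5 h, add compounds across concentrations and incubate 16 h at 37 °C. Caspase 3/7 activation is then quantified by luciferase light, with AC50 derived by Hill modeling.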

[6] = Cellular Toxicity (caspase-3) SK-N-SH (AID 661); further: potency means the concentration at half of the fitted maximal effect
How it was run: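 Cells were seeded and incubated 5 hr at 37 °C, dosed with compound over a concentration range for 16 hr, then given Caspase-Glo 3/7 reagent for 1 hr at room temperature before luminescence reading.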

[7] = Cellular Toxicity (caspase-3) H-4-II-E (AID 663); details: Potency: caspase-3 activation; further: potency means the concentration at half of the fitted maximal effect;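 on caspase-3 activation: cells exposed to compound for 16 hr before readout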
How it was run: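 H-4-II-E rat hepatoma, 1500 cells/well, 5 hr settle at 37 °C; compound 16 hr, 37 °C, complete medium; Caspase-Glo 3/7, 20 min RT; luminescence. DMSO = 0%, 100 uM tamoxifen = 100%; Hill-equation AC50.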

[8] = Cellular Toxicity (caspase-3) Hek293 (AID 664);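 further: cells exposed to compound for 16 h at 37 °C before readout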
How it was run: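 qHTS, HEK293 (human embryonic kidney), 16 h cpd exposure in complete medium. Caspase-3/7 activation = luminescence increase; normalized to DMSO/100 uM tamoxifen; Hill-fit AC50.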

[9] = Cellular Toxicity (caspase-3) N2a (AID 665);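 further: compound exposure lasted 16 h at 37 °C before readout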
How it was run: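 Caspase-3/7 activation, measured as increased luminescence from aminoluciferin release, is quantified in mouse N2a cells exposed to compounds for 16 h. Values are normalized to DMSO and 10 uM staurosporine, with AC50 derived by Hill modelling.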

[10] = Cellular Toxicity (caspase-3) Jurkat (AID 655);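 further: cells exposed to compound for 16 h at 37 °C before reading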; further: potency means the concentration at half of the fitted maximal effect
How it was run: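 Luminescent Caspase-Glo 3/7 read-out (20 min, room temperature) after 16 h compound treatment at 37 C of 5000 Jurkat cells per well. AC50 derived by Hill-equation fitting, scaled between DMSO basal and 100 uM tamoxifen stimulation.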

Row | Compound | outcome [1] | Potency [2] | outcome [3] | outcome [4] | Potency [5] | Potency [6] | Potency [7] | outcome [8] | outcome [9] | Potency [10]
1 | Oc1c(Br)cc(Br)cc1Br | inactive | inactive | inactive | inactive | inactive | inactive | inactive | inactive | inactive | –
2 | O=C(CCl)c1ccc(Cl)cc1Cl | inactive | 2510 nM (active) | inactive | inactive | inactive | 1580 nM (active) | – | – | inactive | 251 nM (active)
3 | CCCCCCCCCCCC[N+](C)(C)CCOc1ccccc1 | inactive | inactive | – | – | inactive | – | – | inactive | inactive | –
4 | CN(C)C(=S)SSC(=S)N(C)C | inactive | inactive | inactive | inactive | 398 nM (active) | inactive | inactive | inactive | inactive | 63.1 nM (active)
5 | CNC(=O)Oc1cccc2ccccc12 | inactive | inactive | inactive | inactive | inactive | inactive | inactive | inactive | inactive | inactive
6 | CC[n+]1c(-c2ccccc2)c2cc(N)ccc2c2ccc(N)cc21 | inactive | inactive | inactive | inactive | inactive | inactive | inactive | inactive | inactive | inactive
7 | C[C@@H]1C[C@@H]([C@H](O)CC2CC(=O)NC(=O)C2)C(=O)[C@@H](C)C1 | inactive | inactive | inactive | inactive | inactive | inactive | 15800 nM (active) | inactive | inactive | –
8 | COP(=O)(OC)OC=C(Cl)Cl | inactive | inactive | inactive | inactive | inactive | inactive | inactive | inactive | inactive | inactive

— PubChem BioAssay (NCATS)
